Test results taken from PubChem BioAssay (NCATS).
Results filed as inconclusive are left out. Calls of active or inactive are those of the source. The call rests on the fitted dose curve; in most records, active means well fitted curve in the direction sought with a large enough effect; inconclusive means small, poorly fitted or top-dose-only effect, or another doubt; inactive means no such curve, though single readings can be large; an effect the other way counts as inactive or inconclusive.

How the values were obtained:
[1] = HEK293 12hr Apoptosis Induction qHTS against the NCATS CANVASS Library (AID 1347361); conditions: HEK293 caspase-3/7 Caspase-Glo luminescence; series mostly up to 46.1 µM
Method in brief: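 Apoptosis in HEK293 was scored as caspase-3/7 luminescence following 12 h treatment with a compound concentration series in qHTS format.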

[2] = system: NAD(P)H diaphorase (Clostridium kluyveri); test: Diaphorse counterscreen qHTS: Assay Interference Panel against the NCATS CANVASS Library (AID 1347362); conditions: Diaphorase enzyme, resazurin to resorufin fluorescence; series mostly up to 57.5 µM
Method in brief: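 Counterscreen for coupling-enzyme interference: resorufin fluorescence from resazurin/NADH turnover, read after 5 min at room temperature. Compounds were tested over an 11-point series after 15 min dark preincubation with diaphorase in PBS-Tween.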

[3] = molecular target: Luciferin 4-monooxygenase (Photinus pyralis) (UniProt P08659); test: Firefly luciferase counterscreen qHTS: Assay Interference Panel against the NCATS CANVASS Library (AID 1347363); conditions: purified firefly luciferase, luminescence inhibition, 5 min; series mostly up to 57.5 µM
Sequence of Luciferin 4-monooxygenase (Photinus pyralis) (P08659 whole entry, looked up): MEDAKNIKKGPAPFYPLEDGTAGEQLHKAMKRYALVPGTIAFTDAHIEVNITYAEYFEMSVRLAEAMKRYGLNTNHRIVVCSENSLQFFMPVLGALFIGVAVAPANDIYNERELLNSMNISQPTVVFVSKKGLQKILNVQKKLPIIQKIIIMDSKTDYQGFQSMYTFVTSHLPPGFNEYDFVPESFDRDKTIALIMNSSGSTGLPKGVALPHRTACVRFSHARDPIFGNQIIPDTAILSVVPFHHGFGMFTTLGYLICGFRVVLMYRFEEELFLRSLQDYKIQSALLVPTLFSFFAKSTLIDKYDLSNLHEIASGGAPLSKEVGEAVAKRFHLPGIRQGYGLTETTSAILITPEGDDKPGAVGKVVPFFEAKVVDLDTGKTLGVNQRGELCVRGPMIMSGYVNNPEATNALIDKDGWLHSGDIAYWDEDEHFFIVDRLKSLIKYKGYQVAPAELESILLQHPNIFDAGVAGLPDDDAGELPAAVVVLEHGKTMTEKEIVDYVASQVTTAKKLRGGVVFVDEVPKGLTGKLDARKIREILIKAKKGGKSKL
Method in brief: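 Luminescence inhibition readout: compounds (11-point qHTS) sat 15 min at room temperature with substrate mix (0.013 mM luciferin and ATP), then firefly luciferase was added and signal read 5 min later.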

[4] = KB-8-5-11 Cancer Cell Toxicity qHTS against the NCATS CANVASS Library (AID 1347364); conditions: KB-8-5-11 MDR cells viability, CellTiter-Glo, 72 h; series mostly up to 46.1 µM; further: nearly all actives have a fitted effect of over 75% in size
From the text: Natural products and their derivatives continue to be wellsprings of nascent therapeutic potential. However, many laboratories have limited resources for biological evaluation, leaving their previously isolated or synthesized compounds largely or completely untested. To address this issue, the Canvass library of natural products was assembled (https://tripod.nih.gov/canvass), in collaboration with academic and industry researchers, for quantitative high-throughput screening (qHTS) across a diverse set of cell-based and biochemical assays. The pure (>85% purity by liquid chromatography/mass spectrometry [LC/MS]) Canvass library of 346 natural products were submitted by 45 academic laboratories and companies around the world. We collected pure natural products to circumvent deconvolution and structure elucidation due to time and resource limitations. The library was formatted into 1536-well plates and evaluated in 50 qHTS (in an 11-pnt concentration series) bioassays with broad scope of disease-relevant mechanisms. The resulting data set from 50 different assays was then systematically analyzed to identify overall trends and specific natural products with interesting biological activities. Reported herein are the results of each individual qHTS and their corresponding assay protocol. […] National Center for Advancing Translational Sciences (NCATS), Rockville, MD National Institute of Health (NIH), Bethesda, Maryland
Cancer Cell Toxicity qHTS protocol 1. In a 1536 well, tissue culture treated white solid bottom plates (Corning 7494), 5 uL of KB-8-5-11 cell solution (final concentration of 500 cells / well) was dispensed using the Multidrop Combi dispenser (Thermo Fisher Scientific) into columns 3-48, rows 1-32. DMEM + 10% FBS + 100 U/mL penicillin / 100ug/mL streptomycin media solution was dispensed into column 1-2, row 1-32 also using the Multidrop Combi dispenser. […] Luminescence signal was acquired via the ViewLux plate reader (PerkinElmer) using a clear emission filter, 1 sec exposure, and 1x binning settings.

[5] = SDT Cancer Cell Toxicity qHTS against the NCATS CANVASS Library (AID 1347365); conditions: SDT dog glioma viability, ATP luminescence, 72 h; series mostly up to 46.1 µM;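 further: SDT canine glioma cells 500 per well in 1536 well plates; nearly all actives have a fitted effect of over 60% in size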
Method in brief: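 qHTS, SDT dog glioma line, 500 cells/well; cpds 11 pts; 72 hr, 37C, 5% CO2; CellTiterGlo ATP luminescence.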

[6] = KB-3-1 Cancer Cell Toxicity qHTS against the NCATS CANVASS Library (AID 1347366); conditions: KB-3-1 viability, CellTiter-Glo luminescence, 72 h; series mostly up to 46.1 µM; further: nearly all actives have a fitted effect of over 75% in size
Method in brief: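 Seed KB-3-1 cells at 500/well in DMEM with 10% FBS, add compounds, incubate 72 hr at 37C and 5% CO2, then add CellTiter-Glo and read luminescence after 10 minutes.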

[7] = qHTS for ATAD5 Agonist screened against the NCATS CANVASS Library (AID 1347367); conditions: HEK293T ATAD5-luciferase reporter, luminescence, 16 h; series mostly up to 46.1 µM;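 further: luciferase reporter driven by ATAD5 which rises upon DNA damage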
Method in brief: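 Step one plated reporter cells and let them acclimate 5hr. Step two pinned compounds with MMS as positive and 0.46% DMSO as negative control. After 16hr incubation, fluorescence viability then luminescence were read.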

[8] = G06 Cancer Cell Toxicity qHTS against the NCATS CANVASS Library (AID 1347368); conditions: G06 dog glioma cells, viability ATP luminescence, 72 h; series mostly up to 46.1 µM; further: nearly all actives have a fitted effect of over 60% in size
Method in brief: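 Dog G06 glioma line, 500 cells/well; cpds pin-transferred, 11-pt; 72 hr, 37C/5% CO2; CellTiterGlo luminescence (ATP) endpoint.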

[9] = MCF7 Cancer Cell Toxicity qHTS against the NCATS CANVASS Library (AID 1347369); conditions: MCF7 viability, ATP luminescence (CellTiter-Glo), 72 h; at 46 µM (top of the series)
Method in brief: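 Cytotoxicity is measured by ATP content: MCF7 cells at 500 per well receive an 11-point compound series and, after 72 hr at 37C, are lysed with CellTiterGlo for luminescence.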

[10] = qHTS for ATAD5 Antagonist screened against the NCATS CANVASS Library (AID 1347370); conditions: HEK293T-ATAD5-luc, 5-FUrd stimulated, luminescence, 16 h; series mostly up to 46.1 µM;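 further: HEK293T cells carrying an ATAD5 luciferase reporter co-treated with 10 µM 5-fluorouridine; nearly all actives have a fitted effect of over 65% in size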
Method in brief: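 HEK293T cells with stably integrated ATAD5-luciferase reporter, 2000/well, 5 h attachment; compounds plus 10 µM 5-fluorouridine, 16 h at 37 °C. Luciferase luminescence read, with CellTiter-Fluor viability read first.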

Measured: outcome

COC(=O)[C@@H]1[C@H]2C[C@H]3c4[nH]c5ccccc5c4CCN3C[C@@H]2CC[C@@H]1O
inactive: all assays above

O=c1cc(-c2ccccc2)oc2cc(O)c(O)c(O)c12
not listed: [2] | [3]
inactive: all other assays above

O=C(O)C(O)Cc1ccc(O)c(O)c1 (stereo unspecified)
not listed: [2] | [9]
inactive: all other assays above
